SMILES strings stand for the structures. Activity calls are given as the source filed them. Unless noted, no rule for the calls is given here.

Experiment [1] is described as follows: HepG2 liver cancer cell viability effects, profiling panel, resazurin fluorescence, 24 h, PK04 Diversity Set (AID 1172). Particulars: higher = more signal. On the technique in general: Alamar Blue is a resazurin reagent that responds to reducing activity.
Experiment [2] can be described thus: basal S. cerevisiae growth modulation, no modifier, primary screen, OD600, strain BY4716, 24 h, basal condition (AID 1173). Particulars: OD600, 24 h, higher = more signal, called active from +8 up or from −8 down.
Experiment [3] can be described thus: MM1S myeloma cell viability, profiling panel, resazurin fluorescence, basal, 24 h, PK04 Diversity Set (AID 1174).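 Also: MM1S multiple myeloma cell line.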 The settings on record: higher = more signal, called active from +8 up or from −8 down.
Experiment [4] addresses Dihydroorotate dehydrogenase (quinone), mitochondrial (Plasmodium falciparum (isolate 3D7)) (UniProt Q08210). Nature of the experiment: PfDHODH enzyme inhibitors, primary screen, biochemical, C-terminal His tag, absorbance 600 nm (AID 1175).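 Also: recombinant parasite enzyme with a five histidine tag at its C terminus.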 Particulars: DCIP absorbance 600 nm, higher = more signal, called active from +8 up or from −8 down.
Experiment [5] is described as follows: P. aeruginosa biofilm formation inhibitors, primary screen, strain PAO1, LB-PBS medium, absorbance 600 nm (AID 1176). The settings on record: P. aeruginosa PAO1 growth/biofilm, A600, 12 h; higher = more signal.
Experiment [6] can be described thus: S. cerevisiae RM11-1a growth modifiers, primary screen, strain RM11-1a, OD600, basal, 24 h (AID 1177).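 Also: cultures grown under basal conditions with no added stressor.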 Particulars: OD600, 24 h, higher = more signal, called active from +8 up or from −8 down.
Experiment [7] is described as follows: E. coli acrAB mutant growth effects, primary screen, E. coli filamentation inducers, strain DRC39, OD650, 24 h (AID 1178).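 Also: growth measured as culture turbidity by optical density at 650 nm.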 The settings on record: higher = more signal, called active from +8 up or from −8 down.
Experiment [8] in a line: E. coli acrAB mutant growth effects, primary screen, E. coli filamentation inducers, strain DRC39, OD650, 48 h (AID 1179).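 Also: screen aims at cell division blockers that make cells filament.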 The settings on record: E. coli DRC39 delta-acrAB growth, higher = more signal, called active from +8 up or from −8 down.
A short description of experiment [9]: RPMI8226 myeloma cell viability, profiling panel, resazurin fluorescence, basal, 24 h, PK04 Diversity Set (AID 1180).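 Also: RPMI8826 multiple myeloma cell line at 5000 cells per well.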 The settings on record: higher = more signal.
The target of experiment [10] is E3 ubiquitin-protein ligase XIAP (Homo sapiens) (UniProt P98170). The experiment in a line: XIAP binders, primary screen, biophysical, small-molecule microarray, fluorescence 635 nm (AID 1181).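 Also: score merges 667 nm emission and signal to noise over triplicate slides.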 Particulars: small-molecule microarray binding, higher = more signal.
The test system of experiment [11] is XIP peptide (Xip251-270) binding. The experiment in a line: small-molecule binders of XIP peptide, primary screen, biochemical, small-molecule microarray, fluorescence 635/667 nm, 0.1 µg/mL protein (AID 1182). Particulars: fluorescent protein binding, 635 nm, higher = more signal, called active from +8 up or from −8 down.
Experiment [12] deals with XIP peptide (Xip251-270). Nature of the experiment: small-molecule binders of XIP peptide, primary screen, biochemical, small-molecule microarray, fluorescence 635/667 nm, 0.5 µg/mL protein (AID 1183). Particulars: small-molecule microarray binding, fluorescence 635 nm; higher = more signal.
A short description of experiment [13]: Plasmodium falciparum growth inhibition, primary screen, strain 3D7, DAPI fluorescence, 100 nL (AID 1184).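 Also: parasites grown inside human red blood cells in medium with human serum.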 The settings on record: P. falciparum 3D7 growth, 3 d, higher = more signal.
The target in experiment [14] is Homeobox protein Hox-A13 (Mus musculus) (UniProt Q62424). Nature of the experiment: inhibitors of HoxA13-DNA binding, primary screen, biochemical, fluorescence polarization, labeled oligonucleotide (AID 1185). The settings on record: 15 min, higher = more signal, called active from +8 up or from −8 down. (In general: Polarisation of emitted light reports the rotation of a fluorescent probe.)

Experiment [15] in a line: inhibitors of hydroxyurea-induced Chk1 phosphorylation, primary screen, imaging, HeLa, phospho-Chk1 antibody, percent positive cells (AID 1186). Particulars: hydroxyurea-induced phospho-Chk1 immunofluorescence imaging, higher = more signal.
Experiment [16] is described as follows: inhibitors of hydroxyurea-induced Chk1 phosphorylation, primary screen, imaging, HeLa, phospho-Chk1 nuclear intensity (AID 1187). Particulars: hydroxyurea-induced phospho-Chk1 immunofluorescence imaging, higher = more signal.

Chain of Homeobox protein Hox-A13 (Mus musculus) (Q62424 whole entry, looked up): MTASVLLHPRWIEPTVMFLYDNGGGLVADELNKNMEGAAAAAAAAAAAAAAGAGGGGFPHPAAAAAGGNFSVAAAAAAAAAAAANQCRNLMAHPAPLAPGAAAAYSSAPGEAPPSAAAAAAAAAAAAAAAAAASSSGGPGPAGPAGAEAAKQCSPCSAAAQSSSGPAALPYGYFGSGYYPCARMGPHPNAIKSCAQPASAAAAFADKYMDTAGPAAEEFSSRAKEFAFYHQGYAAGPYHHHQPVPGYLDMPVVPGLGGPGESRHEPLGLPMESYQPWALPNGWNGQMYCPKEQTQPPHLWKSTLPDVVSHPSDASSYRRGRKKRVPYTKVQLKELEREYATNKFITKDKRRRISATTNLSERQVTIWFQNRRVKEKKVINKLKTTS
Chain of E3 ubiquitin-protein ligase XIAP (Homo sapiens) (P98170 whole entry, looked up): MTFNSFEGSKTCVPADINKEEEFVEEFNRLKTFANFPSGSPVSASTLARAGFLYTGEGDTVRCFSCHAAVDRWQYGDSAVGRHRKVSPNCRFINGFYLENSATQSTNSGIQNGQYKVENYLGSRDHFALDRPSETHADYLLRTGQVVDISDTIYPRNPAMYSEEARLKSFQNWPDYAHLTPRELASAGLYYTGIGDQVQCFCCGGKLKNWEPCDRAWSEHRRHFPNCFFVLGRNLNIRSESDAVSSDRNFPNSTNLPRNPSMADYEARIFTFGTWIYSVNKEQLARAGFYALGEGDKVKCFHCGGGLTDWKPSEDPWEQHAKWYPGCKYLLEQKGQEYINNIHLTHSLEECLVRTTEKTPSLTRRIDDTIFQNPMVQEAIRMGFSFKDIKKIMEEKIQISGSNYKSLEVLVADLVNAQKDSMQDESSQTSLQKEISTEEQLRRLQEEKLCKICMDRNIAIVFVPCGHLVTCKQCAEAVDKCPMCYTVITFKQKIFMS
Chain of Dihydroorotate dehydrogenase (quinone), mitochondrial (Plasmodium falciparum (isolate 3D7)) (Q08210 whole entry, looked up): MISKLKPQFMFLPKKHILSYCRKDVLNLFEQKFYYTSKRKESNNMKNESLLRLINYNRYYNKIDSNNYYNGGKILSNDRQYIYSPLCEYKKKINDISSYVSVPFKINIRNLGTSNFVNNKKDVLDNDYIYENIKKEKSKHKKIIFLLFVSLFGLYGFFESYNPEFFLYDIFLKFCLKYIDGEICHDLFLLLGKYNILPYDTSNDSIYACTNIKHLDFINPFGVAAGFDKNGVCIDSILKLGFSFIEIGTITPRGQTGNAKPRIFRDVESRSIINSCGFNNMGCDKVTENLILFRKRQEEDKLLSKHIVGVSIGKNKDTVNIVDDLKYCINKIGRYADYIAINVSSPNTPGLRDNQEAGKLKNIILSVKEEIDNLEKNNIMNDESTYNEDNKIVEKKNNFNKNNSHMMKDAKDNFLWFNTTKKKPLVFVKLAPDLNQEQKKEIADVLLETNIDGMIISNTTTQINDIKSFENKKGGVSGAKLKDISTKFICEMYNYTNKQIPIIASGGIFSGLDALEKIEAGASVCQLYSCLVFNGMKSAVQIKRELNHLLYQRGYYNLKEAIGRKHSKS

For `CC(C)N1C(=O)c2ccccc2[C@](C)(C(=O)NCCCN(C)C)[C@@H]1c1ccc(CO)cc1`, the z-score in experiment [1] was 0.257; in experiment [2], -0.919 (inactive); in [3], 0.627 (inactive); in [5], -0.522 (inactive); in [6], -0.283 (inactive); in [7], 0.0957 (inactive). For the same compound, the z-score is -0.429 (inactive) in [8]; 0.842 in experiment [9]; 0.191 in experiment [13]; -1.73 (inactive) in experiment [14]; 0.0165 (inactive) in experiment [15]; 0.149 (inactive) in experiment [16]. Also, the composite z-score is 0.0044 (inactive) in [4], 0.0871 in [10], 0.289 (inactive) in [11] and 0.431 in experiment [12].

As to `CN(C)CCCC[C@@H]1NC(=O)[C@@H]2C[C@H](C(=O)NCc3ccc(F)cc3)[C@H](c3cccc(OCCO)c3)N2C1=O`, the z-score in [1] is -0.487; in experiment [2], -0.889 (inactive); in experiment [3] it was 0.0458 (inactive); in [5], 0.199 (inactive); in experiment [6], -0.889 (inactive); in experiment [7], 0.797 (inactive). Besides, the z-score is 0.83 (inactive) in [8]; 0.293 in [9]; -0.459 in experiment [13]; -3.36 (inactive) in experiment [14]; 0.445 (inactive) in experiment [15]; 0.314 (inactive) in experiment [16]. The composite z-score in [4] was -0.366 (inactive); in experiment [10] it was 0.0808; in experiment [11], 0.658 (inactive); in experiment [12], 0.813.

For the compound `CC(C)C[C@@H]1NC(=O)[C@@H]2C[C@H](C(=O)NCCCCN(C)C)[C@H](c3ccc(O)cc3)N2C1=O`, the z-score in experiment [1] is 0.955; in experiment [2] it was 0.463 (inactive); in [3], 0.396 (inactive); in experiment [5], -0.475 (inactive); in [6], 0.505 (inactive); in experiment [7] it was -0.113 (inactive). Moreover, the z-score in experiment [8] was -0.401 (inactive); in experiment [9], 0.0109; in experiment [13], -0.06; in [14], -1.49 (inactive); in [15], 0.326 (inactive); in experiment [16], 0.219 (inactive). For the same compound, the composite z-score was -0.0312 (inactive) in [4], 0.102 in experiment [10], -0.0862 (inactive) in experiment [11] and 0.937 in experiment [12].

As to `CCCNC(=O)[C@@]1(C)c2ccccc2C(=O)N(Cc2cc(C(F)(F)F)cc(C(F)(F)F)c2)[C@H]1c1ccc(CO)cc1`, the z-score in experiment [1] is 0.597; in experiment [2] it was -0.991 (inactive); in [3] it was 0.526 (inactive); in experiment [5], 0.882 (inactive); in experiment [6], -0.563 (inactive); in experiment [7] it was 0.0099 (inactive). Also, the z-score was -0.161 (inactive) in experiment [8]; 0.73 in [9]; -1.63 in experiment [13]; -4.26 (inactive) in [14]; -0.0596 (inactive) in experiment [15]; -0.0865 (inactive) in [16]. Also, the composite z-score in experiment [4] was -0.241 (inactive); in [10], -0.212; in experiment [11], 0.977 (inactive); in experiment [12], 0.665.

`COC(=O)[C@@]1(Cc2ccccc2)[C@H]2c3cc(C(=O)N(C)C)n(Cc4cc(F)c(F)c(F)c4)c3C[C@H]2CN1C(=O)c1ccccc1`: the z-score was 0.0126 in [1]; 0.989 (inactive) in experiment [2]; -0.402 (inactive) in [3]; -0.0019 (inactive) in experiment [5]; 0.968 (inactive) in experiment [6]; 0.194 (inactive) in [7]. The z-score is 0.322 (inactive) in experiment [8]; -0.963 in experiment [9]; -1.52 in [13]; -4 (inactive) in experiment [14]; -0.217 (inactive) in [15]; -0.227 (inactive) in experiment [16]. The composite z-score in experiment [4] was -0.258 (inactive); in [10] it was 0.272; in experiment [11] it was -0.218 (inactive); in experiment [12], 0.0006.

As for `C=CC[C@]1(C(=O)NCCN2CCOCC2)N=C(c2ccc(OCCCO)cc2)O[C@H]1c1ccccc1N=[N+]=[N-]`, the z-score in experiment [1] was -0.153; in experiment [2] it was -1.51 (inactive); in experiment [3], 0.0032 (inactive); in [5], -0.251 (inactive); in experiment [6], 0.393 (inactive); in [7] it was 2.29 (inactive). Besides, the z-score is 0.746 (inactive) in experiment [8]; -0.414 in [9]; -2.27 in experiment [13]; -3.35 (inactive) in experiment [14]; -0.56 (inactive) in experiment [15]; -0.265 (inactive) in experiment [16]. Besides, the composite z-score in experiment [4] is 0.918 (inactive); in [10] it was 0.113; in experiment [11], 3.25 (inactive); in experiment [12], 0.819.

The values are drawn from PubChem BioAssay.
